Screening results deposited in PubChem by several laboratories.
B2AR ag = beta2AR agonists driving receptor internalization, primary screen, cell-based, FAP fluorogen, flow cytometry; Beta-2 adrenergic receptor (Homo sapiens), P07550; 0.43% of 340,000 active; response, % (concentration not given with the values); Am2.2-beta2AR cells;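 active means response above a set limit, near 3 SD of response in nonfluorescent compounds, cut at about 42% in these data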
NTR1 ag = agonists of human NTR1, primary screen, imaging, U2OS cells, beta-arrestin-GFP, high content; 0.17% of 330,000 active; activation, % at 20 µM; NTR1-U2OS beta-arrestin-GFP spot imaging, agonist mode; Neurotensin receptor type 1 (Homo sapiens), P30989; AID 493036, 2011;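 active means activation at or above 40% of the spot to cytoplasm intensity ratio, with at least 20 cells analyzed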;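 further: 0% = DMSO without peptide and 100% = 100 nM NTR1 peptide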
TLR4-MyD88 BLA = inhibitors of TLR4-MyD88 association in cells, primary screen, cell-based, HeLa CL3-4, BLA complementation, FRET ratio; HeLa CL3-4 TLR4/MyD88 BLA complementation; inhibition, % at 8.4 µM; 0.18% of 200,000 active; Toll-like receptor 4 (Homo sapiens) + Myeloid differentiation primary response protein …; in the data active means inhibition above about 25%;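 further: 0% = vehicle and 100% = reference inhibitor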
TLR9-MyD88 inh = inhibitors of TLR9-MyD88 association in cells, primary screen, cell-based, CHO, BLA complementation, fluorescence; CCF4 FRET ratio; inhibition, % at 4.98 µM; AID 504734, 2011; Toll-like receptor 9 (Homo sapiens) + Myeloid differentiation primary response protein …; 0.21% of 340,000 active;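 active means inhibition above the mean over all tested compounds plus 3 SD, cut at about 21% in these data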;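 further: 0% = DMSO only wells and 100% = clavulanate BLA inhibitor control wells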
ABHD5-PLIN5 inh = ABHD5-PLIN5 interaction inhibitors, primary screen, cell lysate, split luciferase complementation, luminescence; inhibition, % at 4 µM; Perilipin-5 (Homo sapiens) + 1-acylglycerol-3-phosphate O-acyltransferase ABHD5 (Homo …; AID 602281, 2012; Split G. princeps luciferase complementation, 4 h; 0.78% of 360,000 active;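 active means inhibition above the mean inhibition across every tested compound plus 3 SD, cut at about 22% in these data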;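 further: 0% = DMSO only wells and the 100% control is not disclosed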
NOD2-RIPK2 inh = NOD2-RIPK2 binding disruptors in cells, primary screen, fluorescence, CHO cells, BLA complementation. Receptor-interacting serine/threonine-protein kinase 2 (Homo sapiens), O43353. CCF4 ratio. inhibition, % at 4.98 µM. 0.38% of 360,000 active. AID 624267, 2012; in the data active means inhibition above about 21%;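 further: 0% = vehicle only and 100% = reference blocker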
ABHD5-PLIN5 conf = ABHD5-PLIN5 interaction inhibitors, confirmation, biochemical, luminescence; shares compounds with ABHD5-PLIN5 inh; 67% of 2,200 active; inhibition, % at 4 µM; in the data active means inhibition above about 23%;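 further: 0% = DMSO vehicle wells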
HNF4 split-luc = HNF4 dimerization inhibitors, counter-screen for ABHD5-PLIN5 interaction inhibitor project, biochemical, split-luciferase complementation, luminescence. shares compounds with ABHD5-PLIN5 inh. inhibition, % at 4 µM. 77% of 2,200 active. AID 651674, 2012;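 active means mean inhibition across replicate wells exceeding the computed hit threshold, cut at about 13% in these data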;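 further: light from luciferase halves that rejoin when HNF4 fusion proteins dimerize; 0% = DMSO only wells and the 100% control is not given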
Starred values were filed as active, the others as inactive; · = no result given. Only some compounds are listed: those with a hit (about 1.5% of all), similar ones and a draw of the others.

SMILES	B2AR ag	NTR1 ag	TLR4-MyD88 BLA	TLR9-MyD88 inh	ABHD5-PLIN5 inh	NOD2-RIPK2 inh	ABHD5-PLIN5 conf	HNF4 split-luc
c1csc(-c2ccc3nncn3c2)c1	·	·	·	·	9	-1	·	·
C=CCN1C=CC(=O)[C@@H](OC(=O)Nc2ccc(Br)cc2)[C@H]1c1ccccc1Br	14	·	·	9	-3	0	·	·
CC(C)/C=C1\CC/C(=C\c2ccc(N(C)C)cc2)C1=O	-13	-5	17	-4	1	-2	·	·
Cn1c(CN2CCCC2)nc2cc(NC(=O)c3ccc(Cl)cc3)ccc21	-8	0	-21	8	49*	-9	6	-1
COc1ccc(C(=O)CC(SCC(NC(C)=O)C(=O)O)c2ccc(Cl)cc2)cc1OC (centres undefined)	4	26	·	-11	38*	-14	24*	20*
CCSC1(SCC)N=C(N)C2(C#N)C(c3ccc(OC)c(OC)c3OC)C12C#N (centres undefined)	38	16	·	7	25*	5	78*	72*
Nc1ncnc2c1ncn2[C@@H]1O[C@H](C(=O)NS(=O)(=O)c2cccs2)[C@@H](O)[C@H]1O	·	·	·	·	0	4	·	·
Cc1ccc(-c2cc(C(=O)NCc3ccco3)c3ccccc3n2)s1	1	1	2	-10	35*	1	21	16*
COc1cc(CNC(C)(C)CO)cc(Br)c1OCc1ccc(Cl)cc1	18	2	-2	-4	28*	5	13	0
O=C(Cc1csc(Nc2nc(=S)[nH]c3ccccc23)n1)NCc1ccc(Cl)cc1	-7	4	4	3	-1	-14	·	·
Cc1ccc2cccc(NC(=S)NC(=O)c3ccccc3)c2n1	8	6	-6	-3	4	4	·	·
CCOC(=O)c1c(C)oc2c1c(CN1CCN(C(=O)OCC)CC1)c(O)c1ccccc12	8	24	2	1	-20	-10	·	·
Cc1ccc(C2Nc3ccc4ccccc4c3C3=C2C(=O)CC(C)(C)C3)o1 (centres undefined)	4	1	0	-14	30*	-9	4	7
CCC1(C(=O)OC)NC(c2ccco2)C2C(=O)N(c3ccccc3)C(=O)C21 (centres undefined)	12	-1	-11	3	25*	0	11	13*
COc1cc(Cl)ccc1OC1(C)CCN(Cc2c(F)cccc2F)C1 (centres undefined)	·	·	·	·	1	3	·	·
Cc1cc2oc(=O)sc2cc1NS(=O)(=O)c1ccccc1	10	-1	·	-3	39*	-8	-72	-27
CCOC(=O)C1=C(O)/C(=C/c2ccc(-c3ccccc3C(=O)O)o2)SC1=Nc1ccc(C)cc1	-54	·	·	4	27*	5	12	9
O=C(/C=C/c1ccc([N+](=O)[O-])cc1)c1ccco1	5	7	·	-5	33*	2	91*	91*
COc1ccc(OC)c2sc(NC(=O)C3=COCCO3)nc12	-15	1	-9	9	38*	-8	11	4
CC(C)(C)NC(=O)C(C1CC1)n1c(=O)c(-c2ccco2)nc2ccccc21 (centres undefined)	·	·	·	·	51*	-11	73*	23*
O=C(O)CCC(=O)Nc1sc2c(c1C(=O)Nc1ccccc1)CCCCC2	10	2	-9	2	24*	-7	9	-15
COC(=O)[C@@]12C[C@@H](CC(=O)NCc3ccc(OC)c(OC)c3)C(=O)N(Cc3cccc4ccccc34)C1=CCC(C)(C)C2	·	·	·	·	4	-2	·	·
O=C(/C=C\c1cccs1)c1c(O)ccc2ccc(=O)oc12	-2	1	16	-4	25*	-13	34*	37*
